Screening results from PubChem BioAssay.
Most compounds without a hit are left out; they make up all but 2.2% or so of the library.
HTR2A ag – mouse HTR2A agonism via beta-arrestin recruitment; CHO-K1 mHTR2A beta-arrestin complementation, luminescence; percent of 30 µM serotonin response; AID 624169; 360,000 compounds, 0.66% hits; activation, % at 7.6 µM;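 active = activation above a run cutoff, the mean activation of all tested compounds plus 3 SD, cut at about 14% in these data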;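 note: 0% = plate median of compound wells and 100% = 30 µM serotonin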
MOR-DOR inv ag – inverse agonist of human OPRM1-OPRD1 heterodimerization. P35372+P41143. AID 504357. cell-based MOR-DOR heterodimer luminescence, inverse agonism. inhibition, % at 9.3 µM. 340,000 compounds, 0.21% hits; in the data active = inhibition above about 22%, passing the limit was not always enough;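 note: 0% = cells with DMSO and 100% = wells without cells with DMSO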
HTR5A ag – counter-screen for OPRM1-OPRD1 agonists: human HTR5A agonism | P47898 | HTR5A agonist assay, luminescence, cell-based | activation, % at 9.3 µM | 340,000 compounds, 0.61% hits | AID 504692; in the data active = activation mostly above about 9.5%, no sharp cut-off; inactive = mostly below about 7.6%;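 note: 0% = cells with vehicle only and 100% = reference agonist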
HGIII-sPLA2 inh – Blocks human group III sPLA2 activity. Q9NZ20. QFRET BODIPY PC-A2 liposome hydrolysis, fluorescence. inhibition, % at 12.2 µM. 370,000 compounds, 0.56% hits;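 active = inhibition above mean plus 3 SD of compounds lying within the high and low control bounds, cut at about 19% in these data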;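 note: 0% = median of test compound wells and 100% = no enzyme DMSO wells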
Target sequence (Q9NZ20 whole entry, looked up): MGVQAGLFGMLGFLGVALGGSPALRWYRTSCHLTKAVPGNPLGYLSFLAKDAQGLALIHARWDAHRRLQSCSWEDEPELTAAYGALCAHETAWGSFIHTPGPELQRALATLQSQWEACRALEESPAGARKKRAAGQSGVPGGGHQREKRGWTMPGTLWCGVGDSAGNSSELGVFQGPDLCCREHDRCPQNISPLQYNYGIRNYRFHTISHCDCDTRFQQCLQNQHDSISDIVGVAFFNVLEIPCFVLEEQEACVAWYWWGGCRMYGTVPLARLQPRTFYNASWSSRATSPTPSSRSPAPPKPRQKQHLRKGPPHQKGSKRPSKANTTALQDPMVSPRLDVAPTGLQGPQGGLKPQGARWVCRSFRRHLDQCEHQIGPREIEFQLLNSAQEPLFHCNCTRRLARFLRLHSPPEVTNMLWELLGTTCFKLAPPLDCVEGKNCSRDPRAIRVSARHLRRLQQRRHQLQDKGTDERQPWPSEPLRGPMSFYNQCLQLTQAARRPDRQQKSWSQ
OPRM1-OPRD1 ag – agonists of human mu-delta opioid receptor heterodimerization. cells, OPRM1-OPRD1 heterodimerization, luminescence. activation, % at 9.3 µM. 340,000 compounds, 0.3% hits. AID 504326; in the data active = activation above about 18%;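 note: 0% = vehicle-treated cells and 100% = reference agonist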
HTR5A inv ctr – HTR5A inverse agonism, opioid heterodimer counter-screen; inhibition, % at 9.3 µM; HTR5A cell line, luminescence; AID 504634; P47898; 340,000 compounds, 0.083% hits; in the data active = inhibition mostly above about 23%, no sharp cut-off; inactive = mostly below about 18%;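 note: 0% = cells with DMSO and 100% = no-cell wells with DMSO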
MOR ag counter – OPRM1 agonism in mouse HTR2A counterscreen; AID 624380; activation, % at 9.3 µM; U2OS OPRM1 beta-arrestin PathHunter, luminescence; DMSO 0%, DAMGO 9.3 µM 100%; 2,300 compounds, 5.3% hits; shares compounds with HTR2A ag;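 active = mean activation above the mean of DMSO-only wells plus 3 SD, cut at about 0.5% in these data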
HTR2A ag conf – mouse HTR2A agonism confirmed; shares compounds with HTR2A ag; CHO-K1 PathHunter beta-arrestin recruitment, luminescence; DMSO 0%, 30 µM serotonin 100%; activation, % at 7.6 µM; 2,300 compounds, 19% hits;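 active = mean activation across triplicates above the hit threshold derived in the original primary screen, cut at about 15% in these data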
Numbers without * were called inactive; x = no result given.

SMILES	HTR2A ag	MOR-DOR inv ag	HTR5A ag	HGIII-sPLA2 inh	OPRM1-OPRD1 ag	HTR5A inv ctr	MOR ag counter	HTR2A ag conf
O=C(CN1C(=O)NC2(CCCC2)C1=O)OCc1c(F)cccc1Cl	16.7*	2.9	-2.4	9.1	-0.5	-10.1	-0.6	-1.3
C=CCCC(=O)N1C[C@H]2CCN(C)[C@H]2C[C@H]1c1ccccc1Br	x	x	x	-4.3	x	x	x	x
CCCN1CCC(=O)N([C@H](COc2ccccc2)Cc2ccccc2)CC1	-9.6	2.6	3.2	-2.3	-0.5	-1.3	x	x
Cn1cccc1C(=O)Nc1ccc(N2CCOCC2)cc1	14.7*	-6.1	3.9	6.2	1.6	-9.8	0.0	1.8
O=C(COc1coc(CN2CCc3ccccc3C2)cc1=O)Nc1ccc(F)cc1	5.0	3.9	0.8	7.7	-0.6	-2.4	x	x
Cc1oc2c(c(=O)c1C)C(=O)CC(c1ccccc1)C2 (stereo not given)	-3.9	9.8	1.9	-4.2	-2.1	1.6	x	x
CC(=O)N1CCCN(S(=O)(=O)c2ccc3c(c2)c(=O)n(C)c(=O)n3C)CC1	x	x	x	4.0	x	x	x	x
O=C(O)/C=C\C(=O)Nc1ccc(N2CCN(c3ccc(Cl)c(Cl)c3)CC2)cc1	35.1*	-56.5	8.0	3.2	11.6	-9.0	-0.6	-1.9
O=C(c1cc(-c2ccncc2)nc2ccc(Cl)cc12)N1CCN(Cc2ccc3c(c2)OCO3)CC1	0.4	5.4	-3.0	8.7	-1.1	-3.0	x	x
O=C(NCCCn1ccnc1)/C(=C\c1ccco1)NC(=O)c1ccco1	15.1*	17.0	-2.1	3.9	-3.3	5.5	-0.6	-3.1
C=CCn1c(=N)n(CC(O)c2ccco2)c2ccccc21 (stereo not given)	14.7*	4.3	4.0	6.7	-0.8	-14.1	-0.3	-1.6
CCCc1cnc(N2CCN(C(=S)NC)CC2)nc1	16.7*	20.4	2.5	9.6	-4.2	-18.7	-0.6	0.9
COc1cc(C#Cc2ccc3cc(CCO)oc(=O)c3c2)cc(OC)c1	16.6*	-47.5	9.5	-60.6	8.2	-25.7	-0.2	-1.8
C=CCn1c(COc2ccc(C)cc2)nnc1SCc1ccc([N+](=O)[O-])cc1	x	x	x	-13.3	x	x	x	x
COc1ccc(S[C@]2(C(=O)N3CCCC3)CC(=O)N(C(=O)c3ccccc3)[C@@H]2c2ccc(OC)cc2)cc1	x	x	x	5.1	x	x	x	x
CCOc1ccc(C(=O)Nc2ccc(NC(=O)c3ccccc3)cc2)cc1Br	25.4*	13.9	-0.1	-0.5	-2.8	0.6	-0.6	-1.1
CCc1ccc(NC(=O)CSc2nc3ccccc3c(=O)n2CCCN2CCC(C)CC2)cc1	47.8*	-9.7	-0.6	-13.8	2.0	-25.7	-0.2	20.1*
CCS(=O)(=O)Nc1ccc(-c2cc(-c3ccccc3)c3cc(C)ccc3n2)cc1	15.1*	-13.2	1.8	-41.8	2.1	-11.8	-0.4	4.3
C=C(C)COc1ccc(-c2nc(N)ncc2-c2ccc(OC)cc2)c(O)c1	x	x	x	-2.3	x	x	x	x
CC[C@]12c3[nH]c4cc(-c5ccco5)ccc4c3CCN1C(=O)[C@@H](CC(=O)NCc1ccco1)C[C@@H]2C(=O)N1CCN(C(=O)c2ccco2)CC1	-0.6	8.5	1.9	-15.3	-1.7	-7.0	x	x
Cn1c(SCc2ccc(C(C)(C)C)cc2)nnc1-c1ccco1	x	x	x	-6.1	x	x	x	x
C=CCn1c2ccccc2c2nnc(SCCCn3c(=O)[nH]c4ccccc43)nc21	17.2*	9.1	7.8	-32.0	-1.6	7.2	-0.5	3.2
COc1ccc2c(C)cc(=O)oc2c1	29.2*	3.6	-1.0	9.9	-0.7	3.7	-0.5	36.6*
Cc1cc2[nH]c3c(c[n+](C)c4ccccc34)c2cc1C	-1.9	-97.8	-4.1	-2.7	15.0	10.2	x	x
